ELG1 DNA repair: qHTS screen for small molecules that inhibit ELG1-dependent DNA repair in human embryonic kidney (HEK293T) cells expressing luciferase-tagged ELG1; Potency, µM (doses to about 46.1 µM), inactives show top-dose activity change, negative = inhibition, hits mostly inhibitors; AID 504467, 2011; hit rate 2.3% among 330,000; HEK293T ELG1-luciferase reporter, luminescence, 16 h; DNA damage induced by 5-fluorouridine; also: nearly all actives have a fitted effect of over 55% in size
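HEK293T cells expressing luciferase-tagged ELG1 (2,000/well) received 5-Fluorouridine plus compound or DMSO for 16 hr at 37 °C. Luciferase was read by ONE-Glo luminescence after 30 min at room temperature.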
ALOX12 inh: Primary qHTS assay for inhibitors of human arachidonate 12S-lipoxygenase (ALOX12): Round 2; purified 12hLO, xylenol orange hydroperoxide absorbance; Potency, µM (highest dose often 108 µM), inactives show at the top dose activity change, negative = inhibition, actives largely listed as inhibitors; hit rate 1.1% among 580,000
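Purified human 12hLO (150 nM final) in 25 mM Hepes, 0.01% Triton X-100, pH 7.0 was preincubated 15 min at room temperature with compound. Then 40 uM arachidonic acid was added, 30 min. Hydroperoxide was read by Fe-XO absorbance ratio 573/405 nm.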
RORg inh: qHTS for inhibitors of ROR gamma transcriptional activity | AID 2551, 2010 | Potency, µM (highest dose often 53.6 µM), without a hit: at the top dose activity change, negative = inhibition, most hits filed as inhibitors | hit rate 5.4% among 310,000 | Nuclear receptor ROR-gamma (Mus musculus), P51450 | Drosophila S2 Gal4-RORgamma UAS-luciferase reporter, 20 h; also: nearly all actives have a fitted effect of over 60% in size
Target sequence (P51450 whole entry, looked up, the tested form may be a part): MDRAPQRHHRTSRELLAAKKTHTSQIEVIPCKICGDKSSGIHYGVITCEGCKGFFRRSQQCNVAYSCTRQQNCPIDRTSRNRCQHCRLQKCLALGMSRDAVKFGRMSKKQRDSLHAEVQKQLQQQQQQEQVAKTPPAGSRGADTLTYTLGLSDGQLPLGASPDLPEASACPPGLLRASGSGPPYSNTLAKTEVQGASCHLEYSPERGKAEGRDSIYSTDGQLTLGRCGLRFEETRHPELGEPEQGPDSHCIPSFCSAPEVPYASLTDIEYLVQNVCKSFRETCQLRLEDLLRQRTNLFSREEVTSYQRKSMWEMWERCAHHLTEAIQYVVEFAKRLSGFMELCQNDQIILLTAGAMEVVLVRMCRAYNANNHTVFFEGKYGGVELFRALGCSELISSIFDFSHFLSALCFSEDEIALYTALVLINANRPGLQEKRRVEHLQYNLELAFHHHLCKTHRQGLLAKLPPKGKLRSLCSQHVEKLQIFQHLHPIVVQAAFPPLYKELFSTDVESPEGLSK
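Read-out: Photinus luciferase luminescence; inhibitors lower reporter signal. Insect Schneider cells with Gal4-ROR gamma fusion under metallothionein promoter, UAS reporter; 700 uM final copper sulfate induction, 20 hr, ambient temperature.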
DT40 TDP1 no CPT: qHTS for Inhibitors of human tyrosyl-DNA phosphodiesterase 1 (TDP1): qHTS in cells in absence of CPT; DT40 Tdp1-/- hTDP1 cells, no CPT, ATP luminescence, 48 h; Potency, µM (titrated, usually from 46.2 µM), for inactives: at the top dose activity change, negative = growth inhibition, hits mostly inhibitors; hit rate 15% among 420,000; also: nearly all actives have a fitted effect of over 55% in size
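Cells were dispensed at 400 per well, compounds added by pin tool, plates incubated ≥48 hr at 37 °C, then CellTiter-Glo added for 30 min at room temperature before luminescence reading. Line: DT40 Tdp1-/- complemented with hTDP1; camptothecin omitted.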
Gal4-VP16 FLuc: VP16 counterscreen qHTS for inhibitors of ROR gamma transcriptional activity; AID 2546, 2010; hit rate 3.5% among 310,000; Drosophila S2 Gal4-VP16 UAS-luciferase, luminescence, 20 h; Potency, µM (highest dose often 53.6 µM), inactives show at the highest dose activity, negative = inhibition, usual class: inhibitors;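 also: Gal4-VP16 expression switched on by copper sulfate through the metallothionein promoter; nearly all actives have a fitted effect of over 50% in size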
TDP1 cell CPT: qHTS for Inhibitors of human tyrosyl-DNA phosphodiesterase 1 (TDP1): qHTS in cells in presence of CPT. chicken DT40 Tdp1-/-;hTDP1 cells + 20 nM CPT, ATP luminescence, 48 h. Potency, µM (series often up to 46.2 µM), inactives show top-dose activity change, negative = growth inhibition, most hits filed as inhibitors. hit rate 12% among 420,000. AID 686979, 2013; also: nearly all actives have a fitted effect of over 55% in size
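Cell growth measured by CellTiter-Glo luminescence after a minimum 48 h, 37 C compound exposure with 20 nM CPT in Tdp1-knockout DT40 cells stably expressing hTDP1, seeded 400/well; qHTS titration format.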
Starred values were filed as active, the others as inactive; ? = inconclusive; / = not tested or not shown; [ ] = another dose, or the depositor's remark. A selection: hits, their analogues and other compounds. The true share with any hit is near 15%. Calls follow the shape of the dose curve; as a rule, active = well fitted curve in the direction sought with a large enough effect; inconclusive = small, poorly fitted or top-dose-only effect, or another doubt; inactive = no such curve, though single readings can be large; an effect the other way counts as inactive or inconclusive. % is scaled to controls: 0 for no effect and ±100 for the full control effect; potency is read from the fitted curve at half-maximal effect.

SMILES	ELG1 DNA repair	ALOX12 inh	RORg inh	DT40 TDP1 no CPT	Gal4-VP16 FLuc	TDP1 cell CPT
COc1ccccc1C1=NS(=O)(=O)N(C)C(C(=O)N2CCCCC2C)=C1 (configuration not stated)	/	-1%	/	/	/	/
CCOc1cc(/C=C2\NC(=O)NC2=O)c(Br)cc1OC	/	-1%	/	/	/	/
CC(C)(C)c1nnc(NC(=S)Nc2ccccc2)s1	?	?	0.28µM*	?	0.89µM*	?
CC(=O)NC12CC3CC(C1)CC(C(=O)Nc1nc4ccc(F)cc4s1)(C3)C2	-20%	-5%	29%	26µM*	-3%	?
COCc1cc(=O)n2[nH]cc(-c3ccccc3)c2n1	?	39%	13µM*	?	10µM*	?
O=C(CSCc1ccccc1)N=Nc1c(O)[nH]c2ccccc12	?	-10%	12%	-28%	8%	-2%
CCn1nc(C)cc1C(=O)Sc1ccc(Cl)cc1Cl	12%	0%	?	3.7µM*	-6%	3.7µM*
CC(C)C(O)(C(=O)NNc1ccccc1)C(C)C	22%	96%	1%	-12%	-3%	1%
COc1ccc(C(=O)Nc2ccc(-c3noc([C@@H]4CCCN4Cc4c[nH]c5ccccc45)n3)cn2)cc1	/	-5%	/	/	/	/
O=C(CCCN1C(=O)C(c2ccccc2)Oc2cccnc21)Nc1ccccc1C(F)(F)F (configuration not stated)	/	-17%	/	2%	/	-17%
CCc1nc2c(OCCC3CCCCC3)cccn2c1N(C)C(=O)C(C)C	/	/	/	?	/	13µM*
CCOc1ccc(OCC)c(NC(=O)C2CCCN(S(=O)(=O)c3c(C)n[nH]c3C)C2)c1 (configuration not stated)	?	3%	30%	-24%	-6%	-13%
CCC1CCC(NC(=O)c2ccncc2)CC1 (configuration not stated)	/	-4%	/	/	/	/
Cc1ccc(OCCCCn2cnc3ccccc32)cc1	?	?	-1%	21µM*	-15%	16µM*
Cc1nc([N+](=O)[O-])c(Br)n1CC(=O)c1ccc(F)cc1	2%	-22%	7.9µM*	16µM*	-14%[10 µM]	?
Cc1ccc(-n2ncc3c(NCCC4=CCCCC4)ncnc32)cc1C	/	?	/	?	/	10µM*
CCOc1ccccc1NC(=O)CSc1nc2ccccc2nc1N1CCOCC1	?	-3%	15%	21µM*	0%	23µM*
COCCNC(=S)N(CCc1c(C)[nH]c2ccc(OC)cc12)Cc1ccco1	?	33%	14%	?	15%	?
CC(C)CNC(=O)CCCc1nnc2c(=O)n(-c3ccc(Cl)cc3)ccn12	/	3%	/	/	/	/
O=C(NCCCO)/C(=C\c1cn(-c2ccccc2)nc1-c1cccnc1)NC(=O)c1ccccc1	?	0%	17%	-28%	-7%	-12%
CCOC(=O)c1cnc2c(OC)cccc2c1Oc1ccccc1	-9%	?	-5%	-8%	-5%	0%
CCOC(=O)CCNC(=O)N1CCCCCC1c1ccc(C)s1 (configuration not stated)	/	5%	/	/	/	/
CCCc1noc(-c2cccn3c(CNC(=O)c4ccccc4Cl)nnc23)n1	/	43%	/	/	/	/

Bioassay records: PubChem BioAssay, National Center for Advancing Translational Sciences (NCATS)
